Drawing on PubChem BioAssay (NCATS), this text covers Potency and outcome for 15 compounds.

The structures appear in SMILES notation. Inconclusive results are not listed. Active and inactive are the calls of the source. Calls follow the shape of the dose curve; as a rule, active = well fitted curve in the direction sought with a large enough effect; inconclusive = small, poorly fitted or top-dose-only effect, or another doubt; inactive = no such curve, though single readings can be large; an effect the other way counts as inactive or inconclusive.

Experiment [1] addresses Luciferin 4-monooxygenase (Photinus pyralis) (UniProt P08659). In words: Primary firefly luciferase (FLuc) qHTS assay for identification of artifact compounds. (AID 1845220). Also: nearly all actives have a fitted effect of over 60% in size. The method, boiled down: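 D-luciferin and ATP (10 uM each, final) in Tris acetate buffer pH 7.6 were incubated with compounds for 15 min at room temperature. The reaction was started with 10 nM Photinus pyralis luciferase and luminescence read after 5 min. Percent inhibition was fitted to a 4-parameter Hill equation.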
(In general: In qHTS, concentration-response curves come from the screen itself.)

The test system of experiment [2] is Nanoluciferase (engineered Oplophorus gracilirostris luciferase). In words: Primary Nanoluciferase (NLuc) qHTS assay for identification of artifact compounds. (AID 1845222). The essentials:
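Diluted conditioned medium from NLuc-expressing S16 cells treated with compounds for 15 min at room temperature, then Nano-Glo substrate added; luminescence read after 5 min. Percent inhibition versus no-enzyme and DMSO controls fitted to 4-parameter Hill equation.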

Experiment [3] can be described thus: Primary redox qHTS assay for identification of artifact compounds. (AID 1845223). The method, boiled down:
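Redox-cycling detection via DTT (250 uM final) oxidation coupled to Amplex Red (25 uM)/HRP (250 mU/mL) in HBSS. 15 min preincubation plus 30 min after DTT, room temperature. Ex/Em 525/598 nm; 4-parameter Hill fit against DMSO and 10 uM DA3003.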

A short description of experiment [4]: Quantitative High-Throughput drug screen in 47 multiple myeloma cell lines against the NCATS MIPE library collection: FR4_PLB cell viability assay (AID 1918924; also: nearly all actives have a fitted effect of over 35% in size; also: potency is read from the fitted curve at half-maximal effect). The essentials: (§1)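 Steps: seed 500 cells per well; pin-transfer MIPE 4.0 library; incubate 48 h at 37C, 5% CO2, humidified; add CellTiter-Glo, 5 min room temperature; read luminescence.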
Experiment [5] is described as follows: Quantitative High-Throughput drug screen in 47 multiple myeloma cell lines against the NCATS MIPE library collection: EJM_DSMZ cell viability assay (AID 1918926; also: nearly all actives have a fitted effect of over 30% in size; also: potency is read from the fitted curve at half-maximal effect). The method, boiled down: (§2)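 Inhibition of cell viability is measured here. Each line was plated at 500 cells per well, treated with MIPE 4.0 drugs, kept 48 hours at 37C, then assayed for ATP content by CellTiter-Glo luminescence.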

Experiment [6] can be described thus: Quantitative High-Throughput drug screen in 47 multiple myeloma cell lines against the NCATS MIPE library collection: KMM1_JCRB cell viability assay (AID 1918960). Also: nearly all actives have a fitted effect of over 30% in size. Also: potency is read from the fitted curve at half-maximal effect. The essentials: (§3)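 Viability screen: myeloma cells (500/well) incubated 48 h at 37 °C, humidified 5% CO2, with pinned library compounds; CellTiter-Glo added, luminescence read; DMSO wells set 100%, medium-only wells 0%.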

Experiment [7] can be described thus: Quantitative High-Throughput drug screen in 47 multiple myeloma cell lines against the NCATS MIPE library collection: INA6_PLB cell viability assay (AID 1918965; also: nearly all actives have a fitted effect of over 55% in size; also: potency is read from the fitted curve at half-maximal effect). The essentials:
(§4)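 CellTiter-Glo luminescence (ATP) after 48 h compound exposure, 37C/5% CO2; 500 cells/well; MIPE 4.0 approved/investigational drugs pinned in; DMSO = 100%, media only = 0% viability.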

Experiment [8] in a line: Quantitative High-Throughput drug screen in 47 multiple myeloma cell lines against the NCATS MIPE library collection: JJN3_DSMZ cell viability assay (AID 1918966; also: nearly all actives have a fitted effect of over 50% in size; also: potency is read from the fitted curve at half-maximal effect). The essentials:
as §2

Experiment [9] in a line: Quantitative High-Throughput drug screen in 47 multiple myeloma cell lines against the NCATS MIPE library collection: Delta47_JCRB cell viability assay (AID 1918925; also: nearly all actives have a fitted effect of over 45% in size; also: potency is read from the fitted curve at half-maximal effect). The essentials:
as §2

Experiment [10] is described as follows: Quantitative High-Throughput drug screen in 47 multiple myeloma cell lines against the NCATS MIPE library collection: ARP1_JJKsccF8 cell viability assay (AID 1918928; also: nearly all actives have a fitted effect of over 40% in size; also: potency is read from the fitted curve at half-maximal effect). The essentials:
as §3

The nature of experiment [11]: Quantitative High-Throughput drug screen in 47 multiple myeloma cell lines against the NCATS MIPE library collection: ARD_JJKsccE7 cell viability assay (AID 1918929; also: potency is read from the fitted curve at half-maximal effect). The method, boiled down:
as §2

Experiment [12] can be described thus: Quantitative High-Throughput drug screen in 47 multiple myeloma cell lines against the NCATS MIPE library collection: Karpas620_DSMZ cell viability assay (AID 1918959). Also: nearly all actives have a fitted effect of over 30% in size. Also: potency is read from the fitted curve at half-maximal effect. The method, boiled down:
as §1

Experiment [13] can be described thus: Quantitative High-Throughput drug screen in 47 multiple myeloma cell lines against the NCATS MIPE library collection: H1112_PLB cell viability assay (AID 1918967; also: nearly all actives have a fitted effect of over 30% in size; also: potency is read from the fitted curve at half-maximal effect). The essentials: as §2
The nature of experiment [14]: Primary fluorescence-based thiol-reactive (MSTI) qHTS assay for identification of artifact compounds. (AID 1845221). Also: nearly all actives have a fitted effect of over 65% in size. Also: potency is read from the fitted curve at half-maximal effect. The method, boiled down:
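One-hour, room-temperature, dark incubation of compound with 4 uM MSTI in PBS (pH 7.4, 2% DMSO) precedes a fluorescence read at 525 nm excitation, 598 nm emission; Hill-equation fitting yields concentration-response values.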

Experiment [15] can be described thus: Quantitative High-Throughput drug screen in 47 multiple myeloma cell lines against the NCATS MIPE library collection: JIM3_ECACC cell viability assay (AID 1918963; also: nearly all actives have a fitted effect of over 35% in size; also: potency is read from the fitted curve at half-maximal effect). The essentials:
as §1

Experiment [16] can be described thus: Quantitative High-Throughput drug screen in 47 multiple myeloma cell lines against the NCATS MIPE library collection: AMO1_DSMZ cell viability assay (AID 1918927; also: nearly all actives have a fitted effect of over 30% in size; also: potency is read from the fitted curve at half-maximal effect). The method, boiled down: as §2
A short description of experiment [17]: Quantitative High-Throughput drug screen in 47 multiple myeloma cell lines against the NCATS MIPE library collection: JIM1_ECACC cell viability assay (AID 1918964; also: potency is read from the fitted curve at half-maximal effect). The method, boiled down: as §2
A short description of experiment [18]: Quantitative High-Throughput drug screen in 47 multiple myeloma cell lines against the NCATS MIPE library collection: KHM11_PLB cell viability assay (AID 1918962). Also: nearly all actives have a fitted effect of over 35% in size. Also: potency is read from the fitted curve at half-maximal effect. The method, boiled down:
as §1

Experiment [19] is described as follows: Quantitative High-Throughput drug screen in 47 multiple myeloma cell lines against the NCATS MIPE library collection: Karpas417_ECACC cell viability assay (AID 1918961). Also: potency is read from the fitted curve at half-maximal effect. The settings on record: Karpas417 myeloma viability, CellTiter-Glo ATP luminescence, 48 h; viability (% of DMSO): at 45.8 µM (top of the series). The essentials:
as §4
For orientation: Cellular ATP, detected with luciferase, serves as a proxy for viable cell number.

For the compound `CN(C)c1ccc(-c2nc3ncc(Cl)c(N4CCN(CC(=O)Nc5nccs5)CC4)c3[nH]2)cc1`, the Potency entry in experiment [1], in [2] and in [6] was “inactive” in each case. In addition, the compound was classed as inactive in experiment [3]. The Potency was 2.09 µM (active) in experiment [4], 5.9 µM (active) in experiment [5], 2.64 µM (active) in experiment [7] and 18.7 µM (active) in experiment [8].
For the compound `NC(N)=Nc1nc(CSCCC(N)=NS(N)(=O)=O)cs1`, the Potency entry in [4], in experiment [10], in [11], in experiment [12] and in [6] was “inactive” throughout. Further, the Potency was 10.5 µM (active) in experiment [9], 23.5 µM (active) in experiment [5], 11.8 µM (active) in experiment [7] and 16.6 µM (active) in experiment [13].
For `CN1c2ccccc2C(=O)N2CCc3c([nH]c4ccccc34)C21` (centres undefined), the Potency entry in experiment [1], in [14], in experiment [2], in experiment [4], in [5] and in experiment [11] was “inactive” in each case. The Potency result in [12] and in experiment [6] was “inactive” in each case. Moreover, the compound was called inactive in experiment [3]. Moreover, the Potency was 26.4 µM (active) in [9] and 23.5 µM (active) in experiment [15].
Turning to `COc1nccc(-c2c(-c3ccc(F)cc3)ncn2C2CCNCC2)n1`, the Potency entry in experiment [1], in experiment [14], in [2], in experiment [5], in experiment [16] and in experiment [12] was “inactive” each time. Moreover, the Potency entry in experiment [6] is “inactive”. The result in experiment [3] was inactive. Besides, the Potency in experiment [7] is 10.5 µM (active); in [13], 1.66 µM (active).
Consider `O=C1C(CCC(O)c2ccc(F)cc2)C(c2ccc(O)cc2)N1c1ccc(F)cc1` (centres undefined), for which the Potency result in [4], in experiment [9], in [5], in experiment [16], in [10] and in experiment [12] was “inactive” each time. The Potency entry in [17], in experiment [7] and in experiment [13] was “inactive” each time.
For the compound `CCOC(=O)[C@H](CCc1ccccc1)N[C@@H](C)C(=O)N1CCCC1C(=O)O` (some centres undefined), the Potency entry in experiment [4], in [9], in [5], in [16], in [10] and in experiment [11] was “inactive” each time. In addition, the Potency result in experiment [12], in [6], in experiment [18], in [8] and in experiment [13] was “inactive” throughout.
Take `O=S(=O)(O)c1ccc2cc(N=Nc3cc(S(=O)(=O)O)c4cccnc4c3O)ccc2c1`: the Potency in experiment [14] is 0.15 µM (active); in experiment [5], 16.6 µM (active); in experiment [10] it was 2.35 µM (active); in experiment [8] it was 18.7 µM (active). For the same compound, the call in experiment [3] was inactive. For the same compound, the Potency result in experiment [16], in [11], in experiment [12] and in experiment [6] was “inactive” each time.
Take `CN1CC(=O)N2C(Cc3c([nH]c4ccccc34)[C@H]2c2ccc3c(c2)OCO3)C1=O` (some centres undefined): the Potency result in experiment [4], in [9], in experiment [5], in [10], in experiment [11] and in [12] was “inactive” throughout. Moreover, the Potency result in experiment [6], in experiment [18], in [15] and in [13] was “inactive” throughout.
Regarding `CN(C)CCOc1ccc(-c2nc(-c3ccc4c(c3)CCC4=NO)c(-c3ccncc3)[nH]2)cc1`, the Potency is 18.7 µM (active) in experiment [4]; 14.8 µM (active) in [9]; 23.5 µM (active) in experiment [5]; 18.7 µM (active) in experiment [16]; 16.6 µM (active) in experiment [10]; 23.5 µM (active) in experiment [11]. Also, the Potency in experiment [12] was 11.8 µM (active); in [6], 14.8 µM (active); in [18], 1.32 µM (active); in [15], 23.5 µM (active); in [8], 16.6 µM (active); in [13], 23.5 µM (active).
Regarding `CCCCCOC(=O)Nc1nc(=O)n([C@@H]2O[C@H](C)[C@@H](O)C2O)cc1F` (some centres undefined), the Potency result in experiment [4], in experiment [9], in experiment [5], in experiment [16], in [10] and in [11] was “inactive” each time. Besides, the Potency entry in experiment [12], in experiment [6], in experiment [17], in [8] and in [13] was “inactive” throughout.
For `COc1ccc2c(c1)CC[C@H]1[C@@H]2CC[C@]2(C)[C@@H](NCCCCCCN3C(=O)C=CC3=O)CC[C@H]12`, the Potency result in experiment [4], in experiment [9], in [5], in experiment [16], in [10] and in experiment [11] was “inactive” in each case. The Potency entry in experiment [12], in [6], in experiment [15] and in [13] was “inactive” in each case.
With `Cc1[nH]c(C=C2C(=O)Nc3ccc(S(=O)(=O)N(C)c4cccc(Cl)c4)cc32)c(C)c1C(=O)N1CCN(C)CC1`, the Potency is 26.4 µM (active) in experiment [4]; 14.8 µM (active) in experiment [9]; 23.5 µM (active) in [5]; 5.9 µM (active) in [16]; 6.62 µM (active) in experiment [11]; 6.62 µM (active) in experiment [6]. The Potency in experiment [19] is 3.72 µM (active); in experiment [18] it was 18.7 µM (active); in [17] it was 9.35 µM (active); in [7], 11.8 µM (active); in experiment [8] it was 20.9 µM (active); in [13], 20.9 µM (active).
Consider `CCC(=C(c1ccc(O)cc1)c1ccc(OCCNC)cc1)c1ccccc1`, for which the Potency was 26.4 µM (active) in [4]; 5.9 µM (active) in [9]; 23.5 µM (active) in experiment [5]; 20.9 µM (active) in experiment [16]; 26.4 µM (active) in [12]; 20.9 µM (active) in [15]. For the same compound, the Potency is 2.64 µM (active) in experiment [7], 18.7 µM (active) in experiment [8] and 23.5 µM (active) in [13].
`CN(C)CCN(C)C(=O)c1ccc(NC(=O)Nc2ccc(-c3nc(N4CCOCC4)c4ccn(CC(F)(F)F)c4n3)cc2)cc1`: the Potency in experiment [4] was 0.0372 µM (active); in experiment [9], 0.0264 µM (active); in experiment [5] it was 0.209 µM (active); in experiment [11], 0.0235 µM (active); in experiment [15], 0.105 µM (active); in [17], 0.001 µM (active). The Potency in experiment [8] is 0.0372 µM (active); in experiment [13], 3.32 µM (active).
`O=C(O)C1=NC(C(=O)O)CC(C=CN2c3cc(O)c(OC4OC(CO)C(O)C(O)C4O)cc3CC2C(=O)O)=C1` (centres undefined): the Potency entry in experiment [4], in experiment [9], in experiment [5], in experiment [12], in experiment [6] and in experiment [19] was “inactive” throughout. For the same compound, the Potency result in experiment [15], in experiment [17], in experiment [7] and in experiment [13] was “inactive” each time.
